Compounds without any hit were thinned out: in the full panel of roughly 79,000, 15% have a hit. The source made the active and inactive calls. Rule as the data show it: active = growth inhibition above about 70%; inactive = the rest.
Assays:
[1] = NCI Yeast Anticancer Drug Screen. Data for the rad52 strain (AID 147);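 also: 0% = growth of vehicle-treated control cultures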; conditions: S. cerevisiae rad52 mutant growth inhibition, active compounds read high
Outline: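 Read-out: growth inhibition versus vehicle-treated controls. Cells were a DNA repair-deficient yeast strain treated with compounds.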

[2] = NCI Yeast Anticancer Drug Screen. Data for the wt1 strain (AID 149);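 also: 0% = growth of vehicle-treated wt1 cultures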; conditions: S. cerevisiae wt1 strain (SPY 50644) growth inhibition, active compounds read high
Outline: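 The wt1 strain was treated with compounds, and growth was compared with vehicle-treated cultures to give inhibition.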

[3] = NCI Yeast Anticancer Drug Screen. Data for the rad50EPP+ strain (AID 151);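 also: 0% = growth of vehicle-treated control cultures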; conditions: S. cerevisiae rad50 mutant strain, active compounds read high
Outline: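 Growth inhibition read against vehicle controls in rad50EPP+ yeast, a strain altered in DNA damage repair, after compound exposure.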

[4] = NCI Yeast Anticancer Drug Screen. Data for the mgt1 strain (AID 153); conditions: S. cerevisiae mgt1 mutant growth inhibition, active compounds read high
Outline: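 mgt1 yeast grown with test compound; read-out is growth inhibition versus vehicle-treated cultures.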

[5] = NCI Yeast Anticancer Drug Screen. Data for the rad50 strain (AID 155);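 also: 0% = growth of vehicle-only cultures of the same strain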; conditions: S. cerevisiae rad50 strain growth inhibition, active compounds read high
Outline: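 Cells are treated with compound, grown, and their growth is then scored against vehicle-only cultures of the same repair-deficient yeast strain.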

[6] = NCI Yeast Anticancer Drug Screen. Data for the mec2-1 strain (AID 157); conditions: S. cerevisiae mec2-1 strain, active compounds read high
Outline: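 Yeast mec2-1 mutant treated with compound. Readout: growth inhibition vs vehicle controls.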

[7] = NCI Yeast Anticancer Drug Screen. Data for the rad14 strain (AID 159);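 also: 0% = growth of vehicle-treated control cultures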; conditions: S. cerevisiae rad14 strain growth inhibition, active compounds read high
Outline: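 Readout: yeast growth inhibition, referenced to vehicle-only cultures. Strain bears a defined alteration in DNA damage repair.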

[8] = NCI Yeast Anticancer Drug Screen. Data for the sgs1 mgt1 strain (AID 161);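 also: 0% = growth of cultures given vehicle only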; conditions: S. cerevisiae sgs1 mgt1 strain, active compounds read high
Outline: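 Mutant yeast exposed to compound; growth scored against vehicle-only wells.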

[9] = NCI Yeast Anticancer Drug Screen. Data for the CLN2oe strain (AID 163);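 also: 0% = growth of vehicle-only control cultures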; conditions: S. cerevisiae CLN2oe strain, active compounds read high
Outline: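 Read-out: yeast growth inhibition, expressed relative to vehicle-only controls. The strain bears an engineered cell-cycle alteration.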

[10] = NCI Yeast Anticancer Drug Screen. Data for the cln2 rad14 strain (AID 165);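 also: 0% = growth equal to vehicle treated cultures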; conditions: S. cerevisiae cln2 rad14 strain, active compounds read high
Outline: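 cln2 rad14 yeast strain; compound exposure; growth inhibition read vs vehicle controls.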

[11] = NCI Yeast Anticancer Drug Screen. Data for the bub3 strain (AID 167); conditions: S. cerevisiae bub3 mutant strain, active compounds read high
Outline: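 Part of a panel of yeast mutants defective in DNA damage repair or cell cycle regulation. Each strain is grown with compound, and inhibition is calculated relative to solvent-treated cultures.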

[12] = NCI Yeast Anticancer Drug Screen. Data for the wt2 strain (AID 169);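 also: 0% = growth of vehicle-treated yeast cultures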; conditions: S. cerevisiae wt2 strain growth inhibition, active compounds read high
Outline: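 Read-out: growth inhibition versus vehicle-treated control cultures after compound exposure of the yeast strain.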

[13] = NCI Yeast Anticancer Drug Screen. Data for the mlh1 strain (AID 171);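 also: 0% = growth of vehicle-treated control cultures of the same strain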; conditions: S. cerevisiae mlh1 strain growth inhibition, active compounds read high
Outline: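 Read-out: growth inhibition versus vehicle controls. Strain: engineered yeast with a defined DNA repair or cell cycle defect, compound-treated.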

[14] = NCI Yeast Anticancer Drug Screen. Data for the sgs1 strain (AID 173);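 also: 0% = growth of vehicle-only control cultures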; conditions: S. cerevisiae sgs1 mutant, active compounds read high
Outline: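 Read-out: yeast growth inhibition relative to vehicle controls, following compound exposure of a strain with a defined DNA repair/cell cycle alteration.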

[15] = NCI Yeast Anticancer Drug Screen. Data for the mlh1 rad18 strain (AID 175); conditions: S. cerevisiae mlh1 rad18 strain growth inhibition, active compounds read high
Outline: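 Yeast w/ defined DNA-repair lesions; compound exposure; growth vs vehicle controls → % inhibition.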

[16] = NCI Yeast Anticancer Drug Screen. Data for the rad18 strain (AID 177); conditions: S. cerevisiae rad18 mutant growth inhibition, active compounds read high
Outline: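 Readout: growth inhibition vs vehicle controls. Cells: genetically altered yeast strain, DNA repair defect.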

[17] = at 5.0 µM (retest, dose inferred, filed as 0.5)
[18] = at 50.0 µM (retest, dose inferred, filed as 5.0)

Measured: growth inhibition

CN(C)CCNC(=Cc1ccc2ccccc2[n+]1C)NCCN(C)C
inactive: [1]; at 1.2 µM 0% | [1]; at 3.7 µM 0% | [1]; at 11.0 µM 0% | [1]; at 33.0 µM -1% | [1]; at 100.0 µM -2% | [2]; at 1.2 µM 0% | [2]; at 3.7 µM -2% | [2]; at 11.0 µM -2% | [2]; at 33.0 µM -1% | [2]; at 100.0 µM 0% | [3]; at 1.2 µM -2% | [3]; at 3.7 µM 0% | [3]; at 11.0 µM 1% | [3]; at 33.0 µM 3% | [3]; at 100.0 µM 2% | [4]; at 1.2 µM 0% | [4]; at 3.7 µM 0% | [4]; at 11.0 µM -3% | [4]; at 33.0 µM -1% | [4]; at 100.0 µM -1% | [5]; at 1.2 µM 1% | [5]; at 3.7 µM 1% | [5]; [17] -1% | [5]; at 11.0 µM 1% | [5]; at 33.0 µM 2% | [5]; [18] 2% | [5]; at 50.0 µM 24.2% | [5]; at 100.0 µM 1% | [6]; at 1.2 µM -5% | [6]; at 3.7 µM 0% | [6]; [17] 0% | [6]; at 11.0 µM 3% | [6]; at 33.0 µM 1% | [6]; [18] 2% | [6]; at 50.0 µM 19.6% | [6]; at 100.0 µM 1% | [7]; at 1.2 µM -2% | [7]; at 3.7 µM -1% | [7]; at 11.0 µM -2% | [7]; at 33.0 µM -3% | [7]; at 100.0 µM -2% | [8]; [17] -12% | [8]; [18] -13% | [8]; at 50.0 µM 19.4% | [9]; at 1.2 µM -3% | [9]; at 3.7 µM 0% | [9]; at 11.0 µM 0% | [9]; at 33.0 µM 4% | [9]; at 100.0 µM -1% | [10]; [17] 1% | [10]; [18] 8% | [10]; at 50.0 µM -2.95% | [11]; at 1.2 µM 2% | [11]; at 3.7 µM -3% | [11]; [17] -3% | [11]; at 11.0 µM 0% | [11]; at 33.0 µM -9% | [11]; [18] -2% | [11]; at 50.0 µM -4.65% | [11]; at 100.0 µM -5% | [12]; at 1.2 µM -2% | [12]; at 3.7 µM -3% | [12]; at 11.0 µM -2% | [12]; at 33.0 µM -2% | [12]; at 100.0 µM 0% | [13]; at 1.2 µM 0% | [13]; at 3.7 µM -2% | [13]; at 11.0 µM 1% | [13]; at 33.0 µM 0% | [13]; at 100.0 µM 0% | [14]; at 1.2 µM 0% | [14]; at 3.7 µM 0% | [14]; at 11.0 µM 0% | [14]; at 33.0 µM 0% | [14]; at 100.0 µM 1% | [15]; [17] -4% | [15]; [18] 47% | [15]; at 50.0 µM 34% | [16]; at 1.2 µM -2% | [16]; at 3.7 µM -4% | [16]; at 11.0 µM 0% | [16]; at 33.0 µM -2% | [16]; at 100.0 µM -1%

c1ccc2c(c1)N=C1CCCC3CCCC123 (stereo unspecified)
active: [1]; at 100.0 µM 98% | [2]; at 100.0 µM 97% | [4]; at 100.0 µM 98% | [5]; at 50.0 µM 91% | [5]; at 100.0 µM 98% | [6]; at 50.0 µM 89.6% | [6]; at 100.0 µM 99% | [7]; at 100.0 µM 97% | [8]; at 50.0 µM 83.7% | [9]; at 100.0 µM 98% | [11]; at 50.0 µM 91.4% | [11]; at 100.0 µM 98% | [12]; at 100.0 µM 98% | [13]; at 100.0 µM 97% | [14]; at 100.0 µM 99% | [15]; at 50.0 µM 90.8% | [16]; at 100.0 µM 98%
inactive: [1]; at 1.2 µM 3% | [1]; at 3.7 µM 4% | [1]; at 11.0 µM 11% | [1]; at 33.0 µM 56% | [2]; at 1.2 µM -2% | [2]; at 3.7 µM 2% | [2]; at 11.0 µM 7% | [2]; at 33.0 µM -1% | [3]; at 1.2 µM -9% | [3]; at 3.7 µM -14% | [3]; at 11.0 µM -11% | [3]; at 33.0 µM 5% | [3]; at 100.0 µM 68% | [4]; at 1.2 µM 1% | [4]; at 3.7 µM 1% | [4]; at 11.0 µM 6% | [4]; at 33.0 µM 21% | [5]; at 1.2 µM -2% | [5]; at 3.7 µM 2% | [5]; [17] -161% | [5]; at 11.0 µM 11% | [5]; at 33.0 µM 32% | [5]; [18] 63% | [6]; at 1.2 µM -2% | [6]; at 3.7 µM 1% | [6]; [17] -46% | [6]; at 11.0 µM -15% | [6]; at 33.0 µM 25% | [6]; [18] 65% | [7]; at 1.2 µM -3% | [7]; at 3.7 µM -7% | [7]; at 11.0 µM 3% | [7]; at 33.0 µM 3% | [8]; [17] -57% | [8]; [18] 60% | [9]; at 1.2 µM -3% | [9]; at 3.7 µM -1% | [9]; at 11.0 µM 4% | [9]; at 33.0 µM 15% | [10]; [17] -67% | [10]; [18] -26% | [10]; at 50.0 µM 23.6% | [11]; at 1.2 µM -2% | [11]; at 3.7 µM 10% | [11]; [17] -50% | [11]; at 11.0 µM 22% | [11]; at 33.0 µM 61% | [11]; [18] 61% | [12]; at 1.2 µM 1% | [12]; at 3.7 µM 2% | [12]; at 11.0 µM 3% | [12]; at 33.0 µM -1% | [13]; at 1.2 µM 6% | [13]; at 3.7 µM 3% | [13]; at 11.0 µM 3% | [13]; at 33.0 µM 3% | [14]; at 1.2 µM -1% | [14]; at 3.7 µM 9% | [14]; at 11.0 µM 12% | [14]; at 33.0 µM 16% | [15]; [17] -133% | [15]; [18] 12% | [16]; at 1.2 µM -2% | [16]; at 3.7 µM -3% | [16]; at 11.0 µM 0% | [16]; at 33.0 µM -6%
